Experimental findings from PubChem BioAssay (NCI) are described below.

Compounds without any hit were thinned out: in the full panel of roughly 83,000, 20% have a hit.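 Growth was measured after 48 h exposure to one concentration of compound in 96-well plates. Values under 10 count as active.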 A number with no mark means an inactive call. Calls of active or inactive are those of the source.

In the assay the test system is SNB-75 CNS. In words: NCI-60 one-dose screen, 48 h (100 = growth as untreated, 0 = no growth, -100 = all killed). To be noted: 10 µM. Here is the method: Growth inhibition of the SNB-75 human tumor cell line is measured as a screen for anti-cancer activity. Cells are grown in 96 well plates and exposed to the test compound for 48 hours. Compounds are tested at a single concentration, which is 10^-5 M for most compounds. The reported endpoint is percent growth (GI% or GIPRCNT), where numbers from 0 - 100% represent growth inhibition, and numbers from -100% - 0 represent cell death. For example, a value of 40 represents 60% growth inhibition. A value of 0 means no net growth occurred over the course of the experiment. A value of -40 indicates 40% of cells at the beginning of the experiment died by the end of the experiment. A value of -100 means all cells are dead at the end of the experiment.
NCI-60 Human Tumor Cell Lines Screen was performed using the standard one-dose NCI protocol, which is described in more detail at https://dtp.cancer.gov/discovery_development/nci-60/default.htm.
Compounds with GIPRCNT values below 10 were considered active. Activity score was based on GIPRCNT using the following formula: […]
Score is 0 for GIPRCNT values of 100 or above, 50 for GIPRCNT values of 0, and 100 for GIPRCNT values of -100.
On to `Cc1ccc(Nc2nnc(-c3cc(-c4ccncc4)n(-c4ccccc4)n3)s2)cc1`, for which the growth is 116%.

With `COC(=O)c1c(-c2ccccc2)csc1NC(=O)c1c(-c2ccccc2)noc1C`, the growth was 48.1%.

For `CCN(CC)CCCC(C)Nc1ccc2ccc(Cl)cc2n1` (stereo not given), the growth was 77%.

With `Cc1ccc(NC(=O)NC2CCCCC2)cc1`, the growth was 107%.

As to `O=C1/C(=C\c2ccc(F)cc2)CN(C(=O)c2ccccc2F)C/C1=C\c1ccc(F)cc1`, the growth was 52.9%.

For the compound `COc1cc(/C=N/NC(=O)c2ccccc2Nc2ccnc(C(F)(F)F)c2)ccc1O`, the growth was 94.1%.

Regarding `CCOC(=O)N1C/C(=C/c2ccc(OC)cc2)C(=O)/C(=C/c2ccc(OC)cc2)C1`, the growth was 48.8%.

As for `CCOC(=O)C1(CC(C)C)CCOC1=O` (stereo not given), the growth is 86.8%.

Consider `COc1ccc(-c2nsc3c2NC(=O)CC3c2ccc(F)cc2)cc1` (stereo not given), for which the growth is 63.5%.

As for `CCN(CC)CCNC(=O)c1ccc(NC(C)=O)cc1`, the growth was 112%.

Take `O=C1/C(=C/c2ccc(Cl)cc2)SC(=Nc2ccc(Cl)cc2)N1Cc1nc2ccccc2[nH]1`: the growth is 27.1%.

In the case of `CCOC(=O)C(=Cc1ccc(Br)cc1)C(=O)OCC`, the growth is 12.7%.

On to `COc1ccc2c(c1)C(=O)c1c-2c(=O)n(CCCN(C)C)c2cc(OC)c(OC)cc12`, for which the growth was 48.9%.

On to `COc1cc(-c2cc(C(=O)N3CCN(C(=O)c4ccccc4NCc4cccs4)CC3)nc3cc(-c4ccccc4)nn23)cc(OC)c1OC`, for which the growth was 71%.

Take `C#Cc1ccc(-n2c(/C=C/c3ccc4ccccc4n3)nc3ncccc3c2=O)cc1`: the growth is -59.2% (active).

Consider `COc1ccc(-c2csc(NC(=O)CSc3nc(C)c(-c4ccccc4)n3Nc3ccccc3)n2)cc1`, for which the growth was 49%.

As to `COc1ccc(-c2nc3ncccn3c2-c2nnc(-c3ccc(F)cc3)o2)cc1`, the growth is 94.7%.

On to `COc1cccc(Cn2c(-c3nonc3N)nc3ccccc32)c1`, for which the growth is -16.7% (active).

As for `O=C(CC(NC(=O)OCc1ccccc1)C(=O)OCc1ccccc1)OCc1ccccc1` (stereo not given), the growth was 113%.

Regarding `COc1ccc(/C=C2/CN(C(=O)c3ccccc3F)C/C(=C\c3ccc(OC)cc3)C2=O)cc1`, the growth was 68.9%.

Take `CC/C(=N\N=C(/CC)c1ccc(Br)cc1)c1ccc(Br)cc1`: the growth is 89.9%.

Turning to `CCOC(=O)c1ccoc1`, the growth was 94.4%.

Take `Nc1nc(N)c(NC(=O)CNc2ccc(C(=O)O)cc2)c(N)n1`: the growth is 76%.

Turning to `O=C(O)C(SC(C(=O)O)c1ccccc1)c1ccccc1` (stereo not given), the growth is 85.6%.

On to `CCCCCCCCCCCC[n+]1ccc(C(N)=O)cc1`, for which the growth was -4.25% (active).

For `CC(=O)OCc1cc(-c2nc3ccccc3[nH]c2=O)nn1-c1ccc(Cl)cc1`, the growth is 98.6%.

Turning to `Cc1ccc(S(=O)(=O)Oc2ccc3c4c(c(=O)oc3c2)CCCCC4)cc1`, the growth is 76.2%.

As to `COc1ccccc1CNCCN1C(=O)c2ccc3c4c(ccc(c24)C1=O)C(=O)N(CCNCc1ccccc1OC)C3=O`, the growth is -96.1% (active).

As to `O=C(Nc1cccc(Br)c1)c1cc(=O)[nH]c2ccccc12`, the growth is 70.6%.

With `COc1ccc(/C=C/C(C)=N/OCC(=O)O)cc1`, the growth is 100%.

For `COc1cc(-c2nc(Nc3nc4ccccc4s3)[nH]c(=O)c2C#N)cc(OC)c1O`, the growth is 88.6%.

Take `CCOC(=O)CCC(NC(=O)c1ccc(N)cc1)C(=O)OCC` (stereo not given): the growth is 113%.

Regarding `COc1cc2nc(Nc3cccc(NC(C)=O)c3)nc(N)c2cc1OC`, the growth is 85%.

As for `CCN(CC)CCSCCN(CC)CC`, the growth was 96.3%.

With `O=[N+]([O-])c1ccc(Oc2cc(Cl)c(Cl)cc2Cl)c(C(F)(F)F)c1`, the growth is 89.4%.

For the compound `CCN1CCN(c2nc3ccccc3c3c(=O)c4ccccc4sc23)CC1`, the growth was 44.5%.

Regarding `Cc1ccc(N=Nc2c(N)nc(N)[nH]c2=O)cc1C`, the growth is 104%.

`COc1cc(C)ccc1C(=O)c1ccc(C)cc1OC`: the growth is 8.51% (active).

As for `O=[P@@]1(c2ccccc2)O[C@H](COCc2ccccc2)[C@@H](OCc2ccccc2)[C@H](OCc2ccccc2)[C@H]1O`, the growth is -12.1% (active).

As to `N#Cc1c(C#N)c(SSc2c(C#N)c(C#N)c(N)n2-c2ccccc2)n(-c2ccccc2)c1N`, the growth was 71.7%.
